# Screening data (PubChem BioAssay)
# Compounds with a hit are over-represented: about 11% of the library has one in this group of screens.
# HEK293 tox – kills HEK 293 cells; HEK 293 viability, ATP luminescence (CellTiter-Glo), 48-72 h; Potency, µM (doses to about 115 µM), inactives show at the top dose activity change, negative = cytotoxicity, actives largely listed as inhibitors; hit rate 6.6% among 94,000; AID 1345083; note: % is set by controls: 0 for no effect and ±100 for the full control effect; nearly all actives have a fitted effect of over 60% in size
#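 ATP-coupled CellTiter-Glo luminescence served as viability read-out, recorded 10 min after reagent addition at room temperature. HEK 293 cells, 250 cells/well, had been incubated with pintool-transferred compound for 48 or 72 hr at 37 degree Celsius.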
# 3T3 cytotox – kills NIH 3T3 cells; Potency, µM (titrated, usually from 96.7 µM), for the others: at the highest dose activity change, negative = cytotoxicity, most hits filed as inhibitors; hit rate 4.3% among 94,000; AID 1345082; NIH 3T3 viability, CellTiter-Glo ATP luminescence, 48-72 h; note: % is set by controls: 0 for no effect and ±100 for the full control effect; nearly all actives have a fitted effect of over 55% in size
#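 Mouse fibroblast NIH 3T3 cells, 400 per well, received compound via pintool and were incubated for 48 or 72 hr prior to CellTiter-Glo ATP luminescence measurement.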
# FLuc inh-1 – inhibitors of firefly (Photinus pyralis) luciferase. AID 1347043. purified P. pyralis luciferase, luminescence, biochemical. P08659. hit rate 2.5% among 76,000. Potency, µM (highest dose often 115 µM), hits mostly inhibitors; note: % is set by controls: 0 for no effect and ±100 for the full control effect; nearly all actives have a fitted effect of over 65% in size
# Target sequence (P08659 whole entry, looked up): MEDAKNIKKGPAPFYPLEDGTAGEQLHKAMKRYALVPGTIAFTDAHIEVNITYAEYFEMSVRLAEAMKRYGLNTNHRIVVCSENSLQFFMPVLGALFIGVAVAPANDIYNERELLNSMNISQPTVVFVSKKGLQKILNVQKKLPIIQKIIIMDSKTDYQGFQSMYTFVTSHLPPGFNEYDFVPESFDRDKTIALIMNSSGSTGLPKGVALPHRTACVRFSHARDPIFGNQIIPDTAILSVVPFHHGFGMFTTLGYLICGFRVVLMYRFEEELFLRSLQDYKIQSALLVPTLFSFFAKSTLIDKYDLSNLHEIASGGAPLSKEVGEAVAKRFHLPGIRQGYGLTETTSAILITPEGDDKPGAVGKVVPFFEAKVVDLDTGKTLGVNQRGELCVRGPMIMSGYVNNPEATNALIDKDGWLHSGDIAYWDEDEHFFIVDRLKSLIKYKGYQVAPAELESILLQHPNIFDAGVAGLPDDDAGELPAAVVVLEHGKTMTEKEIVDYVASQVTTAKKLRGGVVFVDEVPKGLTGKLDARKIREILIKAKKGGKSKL
#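 Luminescence read by CCD imager after adding enzyme (10nM final) to wells holding compound, titrated in qHTS. Substrates 10uM each D-luciferin and ATP; buffer 50mM Tris acetate pH 7.5, 10mM Mg acetate, Tween-20, BSA.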
# NPR1 antag – antagonists of human natriuretic peptide receptor Npr1; Potency, µM (doses to about 46.3 µM), for the others: top-dose activity change, negative = inhibition, usual class: inhibitors; HEK293 hNpr1 GloSensor cGMP, ANP-stimulated luminescence; P16066; hit rate 1.6% among 76,000; calls by dose curve; note: % is set by controls: 0 for no effect and ±100 for the full control effect; nearly all actives have a fitted effect of over 60% in size
#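 Compound pre-incubated 30 min at room temperature on GloSensor-loaded HEK293 cells stably carrying hNpr1 and the pGS-40F cGMP biosensor. Stimulation uses hNppA at 0.1 nM final; luminescence is taken at baseline and 20 min post-agonist.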
# FLuc SDR -ATP – binders stabilizing firefly luciferase, without ATP. shares compounds with FLuc inh-1. Purified FLuc-C-HiBiT, Nano-Glo HiBiT luminescence, no ATP. Potency, µM (titrated, usually from 32.7 µM), for the others: top-dose activation (signal gain), hits mostly activators. hit rate 7.8% among 1,300. AID 1963318; note: nearly all actives have a fitted effect of over 55% in size
# FLuc SDR ATP – binders stabilizing firefly luciferase, plus ATP. shares compounds with FLuc inh-1. purified FLuc-C-HiBiT + ATP, HiBiT complementation luminescence. Potency, µM (highest dose often 32.7 µM), for the others: at the highest dose activation (gain of signal), hits mostly activators. hit rate 8.7% among 1,300;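 note: signal reports ligand binding via conformational change of the enzyme rather than luciferase catalysis; % of control where 0% means no effect; nearly all actives have a fitted effect of over 55% in size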
# FLuc inh-2 – blocks firefly luciferase enzymatic activity. hit rate 42% among 1,300. purified FLuc-C-HiBiT enzyme, luciferin luminescence. shares compounds with FLuc inh-1. Potency, µM (highest dose often 32.7 µM), for inactives: at the top dose activity change, negative = inhibition, most hits filed as inhibitors; note: % is set by controls: 0 for no effect and ±100 for the full control effect; nearly all actives have a fitted effect of over 70% in size
# Active calls of the source: *; i = inactive; ? = inconclusive; / = not tested or not shown; [ ] = remark or other dose. Unless noted, calls come from the whole dose curve; as a rule, active = well fitted curve in the direction sought with a large enough effect; inconclusive = small, poorly fitted or top-dose-only effect, or another doubt; inactive = no such curve, though single readings can be large; an effect the other way counts as inactive or inconclusive. Potency is the fitted concentration of half-maximal effect.
SMILES,HEK293 tox,3T3 cytotox,FLuc inh-1,NPR1 antag,FLuc SDR -ATP,FLuc SDR ATP,FLuc inh-2
O=C(Nc1n[nH]c2cc(-c3ccccc3)ccc12)C1CC1,/,/,/,/,18%,11%,?
O=C(CCC1CCCCC1)NC1CCN(c2ccc(=O)n(CC3CC3)n2)CC1,?,?,i,?,/,/,/
Oc1cc(-c2nc3ccccc3s2)cc2c1OCCN(Cc1cccn1-c1nccs1)C2,/,/,/,/,16%,9%,-5%
Clc1ccc(-c2cc3c(cn2)CN(Cc2ccncc2)CCN3)cc1,89µM*,?,2.2µM*,?,31%[49.3 µM],?,16µM*
O=C(c1nc2ncccn2n1)N1CCCn2cc(-c3ccccc3)nc21,?,-6%,i,4%,/,/,/
CN1c2cc(C(=O)Nc3ccc4c(c3)OCCO4)ccc2C(=O)N2CCCCC21 (centres undefined),?,?,7.9µM*,-22%,?,?,9.9µM*
COc1cccc(C(=O)Nc2ccc3ncnc(N4CCCCC4)c3c2)c1,?,?,i,-22%,/,/,/
OC1(CN2CCCN(c3nc4ccccc4s3)CC2)CNCCOC1 (centres undefined),?,?,13µM*,2%,17%,14%,-7%
O=C(NCc1cc2n(n1)CCN(C1CCCCC1)C2)c1noc2c1CCCC2,-21%,-17%,i,5%,/,/,/
CC(C)CCNC(=O)C1CCN(C(=O)c2ncn3c2COC(c2ccc(F)cc2)C3)CC1 (centres undefined),-1%,-15%,?,2%,/,/,/
O=C(O)c1cccc(-c2noc(-c3ccc(Cl)cc3)n2)c1,/,/,/,/,2.8µM*,0.005µM*,0.0022µM*
Nc1ccc(C(=O)N2CCCn3nc(C(=O)Nc4ccccc4)cc3C2)cn1,?,-26%,7.1µM*,-5%,?,?,?
Cc1cc(-c2cc3c(cn2)CN(Cc2ccccn2)CCN3)ccn1,?,89µM*,14µM*,2%[70.6 µM],21%[49.3 µM],19%[49.3 µM],?
COc1cccc(Nc2cc3c(cn2)CN(Cc2cccnc2)CCN3)c1,?,?,5µM*,-17%[70.6 µM],?,14%[49.3 µM],?
Cc1noc(C)c1S(=O)(=O)N[C@@H]1CN(Cc2ccccc2)C[C@H]1CN(C)C,i,-2%,i,6%,/,/,/
O=C(c1cc(-c2ccc(F)cc2)nc2ccccc12)N1CCC(c2nc(C3CCOCC3)no2)C1 (centres undefined),?,?,10µM*,-8%,?,17%,?
CC(C)NC(=O)c1nc(-c2cccc(F)c2)c2cnccn12,-3%[172 µM],-26%[138 µM],i,-6%[70.6 µM],/,/,/
Cc1csc(Nc2ccc3ncn(C)c(=O)c3n2)n1,?,?,i,2%[70.6 µM],/,/,/
COc1ccc(/C=C/c2ccc3c(c2)C(=O)N2CC[C@H](NC(=O)COCC(=O)O)[C@H]2C(=O)N3)cc1,?,?,7.9µM*,-2%,?,?,9.9µM*
O=C1[C@@H]2C[C@@H](CN2C(=O)c2cncnc2)Oc2ccccc2N1Cc1ccc(OC(F)(F)F)cc1,-17%,-2%,i,4%,/,/,/
CC(C)c1noc(Cn2nc(-c3ccccc3)c3ccccc3c2=O)n1,-27%,-16%,i,-2%,/,/,/
O=c1c(NS(=O)(=O)c2cccc(F)c2)ccc2n1C[C@H]1C[C@@H]2CN(S(=O)(=O)c2ccccc2)C1,-17%,?,i,1%,/,/,/
CCN1CCN(c2csc3ccc(Cl)cc3c2=O)CC1,/,/,/,/,21%,15%,?
COc1cccc(CN2CCc3nc(Nc4ccc5c(c4)OCCO5)ncc3C2)c1,/,/,/,/,17%,13%,?
Cc1ccc(-c2noc(-c3nc(Cc4ccccc4)no3)n2)cc1,-23%,-21%,i,-5%,/,/,/
SMILES,HEK293 tox,3T3 cytotox,FLuc inh-1,NPR1 antag,FLuc SDR -ATP,FLuc SDR ATP,FLuc inh-2
CC1=C[C@@H](CNC(=O)c2cnccn2)[C@H](C(C)C)C[C@H]1CC(=O)NCCN1CCOCC1,-5%,-3%,i,1%,/,/,/
CCC(=O)N1CCN(c2nc3c(s2)CC(C(=O)O)CC3)CC1 (centres undefined),-4%,?,13µM*,1%,11%,?,?
CN(Cc1nccs1)c1ccc(-c2nc(-c3ccccc3F)no2)cn1,?,-5%,2.8µM*,?,15%,17%,?
Cc1ccc(NC(=O)Cn2c(-c3ccc(F)cc3)nc(C)c(CCO)c2=O)cc1Cl,?,?,i,-4%,/,/,/
COc1cccc(-c2ncc3c(n2)OCCN(Cc2ccc(F)cc2F)C3=O)c1,?,?,13µM*,?,13%[49.3 µM],10%[49.3 µM],?
Cc1cc(NC(=O)c2ccccc2F)ccc1-c1nc2ccccc2s1,/,/,/,/,18%,14%,?
O=C(Nc1ccc(Oc2ccccc2)cc1)N[C@H]1CO[C@H]2[C@@H]1OC[C@@H]2n1nnnc1Oc1ccccc1,?,?,i,-23%,/,/,/
Cc1ccc(NC(=O)Nc2ccc(C)n(CC(=O)NCC(C)C)c2=O)cc1,?,?,0.89µM*,-29%,3.9µM*,?,1.1µM*
CN(Cc1nccn1C)Cc1cnc(S(=O)(=O)CC2CC2)n1CC1CCCCC1,?,-6%,i,-7%,/,/,/
CCN(CC)c1cc(CCC(=O)O)ccn1,-7%,1%,6.3µM*,-27%,13%,1.6µM*,1.4µM*
Cc1noc(C)c1CC(=O)N1CCOc2c(cc(-c3nc4ccccc4s3)cc2OC2CCOC2)C1 (centres undefined),/,/,/,/,12%,12%,-4%
O=C(NCCc1ccccc1F)c1ccc2nccn2c1,-4%[172 µM],2%[138 µM],/,/,/,/,/
COc1ccc(C)cc1NC(=O)c1ccc2c(Cl)c3c(nc2c1)CCC3,/,/,/,/,23%,16%,?
O=C1CCN(CC(O)C(F)(F)F)c2cc3c(cc2CN1CC1CC1)OCO3 (centres undefined),-9%,?,/,/,/,/,/
COc1ccc(C(=O)Nc2ccccc2-c2nc3ccccc3s2)cc1OC,/,/,/,/,13%,9%,0%
CCOc1ccc2nc(N3CCN(C(=O)c4ccco4)CC3)sc2c1,/,/,/,/,24%,15%,?
Fc1ccccc1-c1nc(-c2ccccc2)no1,/,/,/,/,?,?,1.6µM*
COc1ccccc1-c1nc(-c2ccc(C(=O)O)cc2)no1,/,/,/,/,16%,2.2µM*,2µM*
